The text below walks through data of PubChem BioAssay.

The inhibition is the percentage by which the read-out fell short of the control.

Values without a mark were called inactive. No rule for the calls is given here.

The target of the experiment is Pantothenate synthetase (Mycobacterium tuberculosis (strain ATCC 25618 / H37Rv)) (UniProt P9WIL5). The experiment is described as follows: Recombinant Mtb pantothenate synthetase (PanC) inhibitors, coupled enzyme, confirmatory (AID 375).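 Also: 0% = full reaction with vehicle and 100% = no enzyme background.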 The settings on record: coupled enzyme assay; at 10 µM, stronger effect = higher value.
Sequence of Pantothenate synthetase (Mycobacterium tuberculosis (strain ATCC 25618 / H37Rv)) (P9WIL5 whole entry, looked up): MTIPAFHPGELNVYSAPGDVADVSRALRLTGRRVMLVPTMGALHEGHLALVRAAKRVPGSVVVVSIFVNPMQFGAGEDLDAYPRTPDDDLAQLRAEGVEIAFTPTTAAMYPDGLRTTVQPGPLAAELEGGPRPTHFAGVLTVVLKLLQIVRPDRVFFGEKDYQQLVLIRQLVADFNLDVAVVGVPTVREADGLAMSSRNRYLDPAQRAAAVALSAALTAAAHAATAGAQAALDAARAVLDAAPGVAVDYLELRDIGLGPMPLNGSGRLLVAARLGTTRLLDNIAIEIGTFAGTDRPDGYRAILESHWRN
As to `Cc1ccc2nsnc2c1S(=O)(=O)N(Cc1cc2cccc(C)c2[nH]c1=O)CC1CCCO1` (stereo not drawn), the inhibition was 0%. Then `CCN1CCN(C(=O)Cn2ncc3ccsc3c2=O)CC1`, with 0%.

`O=C1CC(Sc2nnc(-c3ccccc3)o2)C(=O)N1c1ccccc1` (stereo not drawn): the inhibition was 0%.

For `Cc1cnc(C(=O)Nc2ccc(N3CCN(C(=O)OC(C)(C)C)CC3)cc2)cn1`, the inhibition was 0%. To `CCN(C(=O)c1cc2cc3ccc(C)cc3nc2o1)c1ccc(OC)cc1` belongs 6%.

Turning to `O=C(CSc1nnc(-c2ccco2)n1CC1CCCO1)N1CCCCC1` (stereo not drawn), the inhibition was 0%. Then `CCOc1ccc(N(CC(=O)Nc2ccc(F)c(F)c2)S(=O)(=O)c2c(C)noc2C)cc1`, with 4%; and `Cc1nc2ccccn2c1/C(O)=C1\C(=O)C(=O)N(CCCN(C)C)C1c1ccc(F)cc1` (stereo not drawn), with 4%; and `CCOc1ccc2c(O)csc2c1`, with 0%. Then `Cc1ccccc1NC(=O)N1C2CCCC1CC(NC(=O)C1CC1)C2` (stereo not drawn), with 14%. Then `COc1ccccc1C1/C(=C(/O)c2ccccc2)C(=O)C(=O)N1CC(C)C` (stereo not drawn), with 0%; and `Cc1c(CCC#N)c(N2CCN(C3CCCCC3)CC2)n2c(nc3ccccc32)c1C#N`, with 3%. For the compound `Cc1[nH]nc2c1C(c1ccc(F)cc1)C1=C(CC(C)(C)CC1=O)N2` (stereo not drawn), the inhibition was 11%. To `O=S(=O)(NCCc1ccccn1)c1cccs1` belongs 3%; to `O=C(NC1=NCCS1)NC12CC3CC(CC(C3)C1)C2`, 2%; to `c1ccc(OCCOc2ncnc3sccc23)cc1`, 0%. Then `CCOc1ccc(C(=O)OCc2nnc(-c3cccs3)o2)cc1OC`, with 0%. As to `COc1ccccc1C(=O)Nc1ccccc1C(=O)N1CCCC1`, the inhibition was 1%. Then `OC1(c2cccc(C(F)(F)F)c2)CCNCC1`, with 4%; and `Clc1cccc(N2CCN(Cc3nc(-c4ccccc4)no3)CC2)c1`, with 0%. In the case of `O=C(NC1CCCCCC1)c1c(F)c(F)c(F)c(F)c1F`, the inhibition was 4%. To `COc1c2occc2c(OC)c2c(=O)cc(C)oc12` belongs 8%; to `O=S(=O)(Cc1ccccc1)N1CCCCCC1`, 0%.
